# According to PubChem BioAssay AID1159580 (chemical genetic matrix, 2015):
# Values joined by “and” are separate entries in the source; they are usually repeats but may differ in a detail not shown here. Equal entries are not always repeated. Out of some 5,500 compounds screened, about 2,000 (36%) were called active. Inconclusive results (about 18%) are left out. Rule as the data show it: active = normalized growth mostly below about 0.91 (no sharp cut-off); inconclusive = no clear call, values can overlap the other calls; inactive = mostly above about 0.92. The list shows a part of the results.
# Assay: chemical genetic growth profiling, strain panel (AID 1159580);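 also: tested at 20 µM; growth read once vehicle control cultures reached saturation at 30 °C; 1 = growth at the plate median or of vehicle wells; lower values mean less growth of the strain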
# Conditions: S. cerevisiae deletion strains, growth OD
structure (smiles),measurement,setting,value
C[n+]1cc2c3c(ccc2c2ccc4cc5c(cc4c21)OCO5)OCO3,normalized growth,"locus YAL013W, strain DEP1, stronger effect = lower value",0.06 (active) and 0.0669 (active)
same,normalized growth,"locus YAL021C, strain ccr4, stronger effect = lower value",0.823 (active)
same,normalized growth,"locus YAL026C, strain drs2, stronger effect = lower value",0.657 (active)
same,normalized growth,"locus YAL030W, strain snc1, stronger effect = lower value",0.676 (active)
same,normalized growth,"locus YBL061C, strain skt5, stronger effect = lower value",0.627 (active)
same,normalized growth,"locus YBR009C, strain hhf1, stronger effect = lower value",0.268 (active)
same,normalized growth,"locus YBR021W, strain FUR4, stronger effect = lower value",0.146 (active)
same,normalized growth,"locus YBR023C, strain chs3, stronger effect = lower value",0.592 (active)
same,normalized growth,"locus YBR171W, strain sec66, stronger effect = lower value",0.983 (inactive)
same,normalized growth,"locus YBR229C, strain ROT2, stronger effect = lower value",0.0617 (active)
same,normalized growth,"locus YBR231C, strain swc5, stronger effect = lower value",0.326 (active)
same,normalized growth,"locus YBR279W, strain paf1, stronger effect = lower value",0.674 (active)
same,normalized growth,"locus YCL011C, strain gbp2, stronger effect = lower value",0.34 (active)
same,normalized growth,"locus YCL016C, strain dcc1, stronger effect = lower value",0.535 (active)
same,normalized growth,"locus YCL029C, strain bik1, stronger effect = lower value",0.0684 (active)
same,normalized growth,"locus YCL061C, strain MRC1, stronger effect = lower value",0.672 (active)
same,normalized growth,"locus YCL069W, strain vba3, stronger effect = lower value",0.596 (active)
same,normalized growth,"locus YCR088W, strain abp1, stronger effect = lower value",0.802 (active)
same,normalized growth,"locus YDL005C, strain med2, stronger effect = lower value",0.711 (active)
same,normalized growth,"locus YDL035C, strain GPR1, stronger effect = lower value",0.057 (active)
same,normalized growth,"locus YDL040C, strain nat1, stronger effect = lower value",0.858 (active)
same,normalized growth,"locus YDL074C, strain BRE1, stronger effect = lower value",0.0875 (active)
same,normalized growth,"locus YDL101C, strain DUN1, stronger effect = lower value",0.0699 (active)
same,normalized growth,"locus YDL134C, strain PPH21, stronger effect = lower value",0.0603 (active)
same,normalized growth,"locus YDL185W, strain tfp1, stronger effect = lower value",0.914 (inactive)
same,normalized growth,"locus YDL192W, strain arf1, stronger effect = lower value",0.0735 (active)
same,normalized growth,"locus YDR001C, strain nth1, stronger effect = lower value",0.928 (inactive)
same,normalized growth,"locus YDR069C, strain doa4, stronger effect = lower value",0.902 (inactive)
same,normalized growth,"locus YDR101C, strain arx1, stronger effect = lower value",0.0711 (active)
same,normalized growth,"locus YDR137W, strain rgp1, stronger effect = lower value",0.692 (active)
same,normalized growth,"locus YDR150W, strain NUM1, stronger effect = lower value",0.0564 (active)
same,normalized growth,"locus YDR159W, strain sac3, stronger effect = lower value",0.62 (active)
same,normalized growth,"locus YDR162C, strain NBP2, stronger effect = lower value",0.0557 (active)
same,normalized growth,"locus YDR195W, strain ref2",1.09 (inactive)
same,normalized growth,"locus YDR297W, strain sur2, stronger effect = lower value",0.609 (active)
same,normalized growth,"locus YDR318W, strain mcm21, stronger effect = lower value",0.0705 (active)
same,normalized growth,"locus YDR334W, strain swr1, stronger effect = lower value",0.46 (active)
same,normalized growth,"locus YDR335W, strain msn5, stronger effect = lower value",0.714 (active)
same,normalized growth,"locus YDR363W, strain ESC2, stronger effect = lower value",0.0888 (active)
same,normalized growth,"locus YDR388W, stronger effect = lower value",0.0658 (active)
same,normalized growth,"locus YDR392W, strain spt3, stronger effect = lower value",0.11 (active)
same,normalized growth,"locus YDR502C, strain sam2, stronger effect = lower value",0.0731 (active)
same,normalized growth,"locus YEL003W, strain gim4, stronger effect = lower value",0.668 (active)
same,normalized growth,"locus YEL037C, strain rad23, stronger effect = lower value",0.797 (active)
same,normalized growth,"locus YEL061C, strain CIN8 (second series), stronger effect = lower value",0.7 (active)
same,normalized growth,"locus YEL061C, strain CIN8, stronger effect = lower value",0.0546 (active)
same,normalized growth,"locus YER002W, strain NOP16, stronger effect = lower value",1.01 (inactive)
same,normalized growth,"locus YER015W, strain faa2, stronger effect = lower value",0.516 (active)
same,normalized growth,"locus YER016W, strain bim1, stronger effect = lower value",0.788 (active)
same,normalized growth,"locus YER110C, stronger effect = lower value",0.0876 (active)
same,normalized growth,"locus YER111C, strain swi4, stronger effect = lower value",0.847 (active)
same,normalized growth,"locus YER155C, strain BEM2 (second series), stronger effect = lower value",0.442 (active)
same,normalized growth,"locus YER155C, strain BEM2, stronger effect = lower value",0.0755 (active)
same,normalized growth,"locus YER167W, strain BCK2, stronger effect = lower value",0.0605 (active)
same,normalized growth,"locus YFR010W, strain ubp6, stronger effect = lower value",0.898 (active)
same,normalized growth,"locus YGL078C, strain dbp3, stronger effect = lower value",0.907 (active)
same,normalized growth,"locus YGL086W, strain mad1, stronger effect = lower value",0.0683 (active)
same,normalized growth,"locus YGL167C, strain pmr1, stronger effect = lower value",0.974 (inactive)
same,normalized growth,"locus YGL173C, strain kem1, stronger effect = lower value",0.772 (active)
same,normalized growth,"locus YGL227W, strain vid30, stronger effect = lower value",0.519 (active)
same,normalized growth,"locus YGL240W, strain doc1, stronger effect = lower value",0.396 (active)
same,normalized growth,"locus YGL248W, strain PDE1, stronger effect = lower value",0.0602 (active)
same,normalized growth,"locus YGL253W, strain hxk2, stronger effect = lower value",0.501 (active)
same,normalized growth,"locus YGR078C, strain PAC10, stronger effect = lower value",0.0588 (active)
same,normalized growth,"locus YGR135W, strain pre9, stronger effect = lower value",0.0753 (active)
same,normalized growth,"locus YGR229C, strain SMI1, stronger effect = lower value",0.0651 (active)
same,normalized growth,"locus YGR252W, strain gcn5, stronger effect = lower value",0.18 (active)
same,normalized growth,"locus YHR013C, strain ard1, stronger effect = lower value",0.319 (active)
same,normalized growth,"locus YHR027C, strain rpn1, stronger effect = lower value",0.73 (active)
same,normalized growth,"locus YHR030C, strain SLT2, stronger effect = lower value",0.0584 (active) and 0.981 (inactive)
same,normalized growth,"locus YHR079C, strain IRE1 (second series), stronger effect = lower value",0.0663 (active)
same,normalized growth,"locus YHR079C, strain IRE1, stronger effect = lower value",0.985 (inactive)
same,normalized growth,"locus YHR094C, strain hxt1, stronger effect = lower value",0.0664 (active)
same,normalized growth,"locus YHR129C, strain ARP1, stronger effect = lower value",0.0634 (active)
same,normalized growth,"locus YHR142W, strain chs7, stronger effect = lower value",0.348 (active)
same,normalized growth,"locus YHR200W, strain rpn10, stronger effect = lower value",0.0675 (active)
same,normalized growth,"locus YIL066C, strain RNR3, stronger effect = lower value",0.0586 (active)
same,normalized growth,"locus YIL073C, strain SPO22, stronger effect = lower value",0.133 (active)
same,normalized growth,"locus YIL125W, strain kgd1, stronger effect = lower value",0.915 (active)
same,normalized growth,"locus YIR030C, strain dcg1, stronger effect = lower value",0.0697 (active)
same,normalized growth,"locus YJL092W, strain hpr5, stronger effect = lower value",0.793 (active)
same,normalized growth,"locus YJL095W, strain BCK1 (second series), stronger effect = lower value",0.467 (active)
same,normalized growth,"locus YJL095W, strain BCK1, stronger effect = lower value",0.073 (active) and 0.976 (inactive)
same,normalized growth,"locus YJL115W, strain asf1, stronger effect = lower value",0.881 (active)
same,normalized growth,"locus YJL129C, strain trk1, stronger effect = lower value",0.309 (active)
same,normalized growth,"locus YJL134W, strain LCB3, stronger effect = lower value",0.0573 (active)
same,normalized growth,"locus YJL154C, strain vps35, stronger effect = lower value",0.962 (inactive)
same,normalized growth,"locus YJL164C, strain tpk1, stronger effect = lower value",0.363 (active)
same,normalized growth,"locus YJL166W, strain qcr8, stronger effect = lower value",0.242 (active)
same,normalized growth,"locus YJL168C, strain set2, stronger effect = lower value",0.0819 (active)
same,normalized growth,"locus YJL187C, strain SWE1 (second series), stronger effect = lower value",0.0606 (active)
same,normalized growth,"locus YJL187C, strain SWE1, stronger effect = lower value",0.618 (active)
